Assay results published in PubChem BioAssay (NCATS).
Values joined by “and” are separate entries in the source; they are usually repeats but may differ in a detail not shown here. Identical values can stand only once. Results filed as inconclusive are left out. Active and inactive are the calls of the source. Unless noted, the call rests on the fitted dose curve; in most records, active means well fitted curve in the direction sought with a large enough effect; inconclusive means small, poorly fitted or top-dose-only effect, or another doubt; inactive means no such curve, though single readings can be large; an effect the other way counts as inactive or inconclusive.

Tests used:
[1] = qHTS assay for small molecule antagonists of retinoid X receptor alpha signaling (AID 588546; active means well fitted inhibition curve with a large enough effect in the signal ratio, with a control signal flat, not every such curve was filed as active; the % refers to the signal ratio; further: potency means the concentration at half of the fitted maximal effect;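 on max response: cells stimulated with 9-cis-retinoic acid as agonist; on the % scale 0 is the no-effect control and ±100 the full control effect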); conditions: HEK293T RXRa-UAS-bla, beta-lactamase ratio, antagonist mode; measured here: W530 green channel, cytotoxicity proxy
Summary of the method: (§1)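 Beta-lactamase reporter inhibition, read as CCF4 fluorescence ratio (ex 405, em 460/530 nm) after 2 h at RT. HEK293T UAS-bla cells, 2500/well, were stimulated with 9-cis-RA at 500 or 100 nM final alongside test compound for 18 h at 37 C.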

[2] = target: Retinoic acid receptor RXR-alpha (Homo sapiens) (UniProt P19793); assay: as above; conditions: HEK293T RXRa-UAS-bla, beta-lactamase ratio, antagonist mode
Summary of the method: as §1

[3] = target: Voltage-gated inwardly rectifying potassium channel KCNH2 (Homo sapiens) (UniProt Q12809); assay: qHTS Assay for Small Molecule Inhibitors of the Human hERG Channel Activity (AID 588834); conditions: U2OS BacMam hERG, FluxOR thallium flux fluorescence; series mostly up to 46.1 µM;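 further: top concentration of the series differs between compounds; on the % scale 0 is the no-effect control and ±100 the full control effect; lower thallium flux fluorescence means stronger hERG block; nearly all actives have a fitted effect of over 50% in size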
Summary of the method: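 Blockade is seen as reduced FluxOR thallium-flux fluorescence in U2OS cells expressing hERG from a BacMam construct, in Opti-MEM with 2% FCS. Concentration-response data fitted to the Hill equation for AC50.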

[4] = target: Luciferin 4-monooxygenase (Photinus pyralis) (UniProt P08659); assay: Biochemical firefly luciferase enzyme assay for NPC (AID 624030); further: nearly all actives have a fitted effect of over 70% in size; further: potency means the concentration at half of the fitted maximal effect; conditions: purified P. pyralis luciferase, luminescence, 5 min; series mostly up to 58.6 µM
Summary of the method: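 Direct inhibition of firefly luciferase enzyme (10 nM final, 50 mM Tris Acetate) assessed by luminescence within 5 minutes. Percent activity scaled between DMSO and PTC124 positive control, with concentration-effect curves classified by fit quality and response.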

[5] = S16 Schwann cell PMP22 intronic element firefly luciferase assay (AID 624032); conditions: S16 rat Schwann cells, PMP22 element FLuc, 24 h; series mostly up to 57.5 µM;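 further: plate controls were DMSO for no effect and PTC124 positive control mean for full effect; nearly all actives have a fitted effect of over 30% in size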
Summary of the method: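 Luciferase reporter of PMP22 intronic-element expression in stably transfected S16 rat Schwann cells, read by ONE-Glo luminescence after 24 h compound exposure at 37 C. Activity scaled between DMSO (0%) and positive-control PTC124; concentration-effect curves quality-classified.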

[6] = target: Glutaminase kidney isoform, mitochondrial (Homo sapiens) (UniProt O94925); assay: qHTS for Inhibitors of Glutaminase (GLS): LOPAC Validation (AID 624146); conditions: glutaminase enzyme activity inhibition; series mostly up to 46.1 µM; further: nearly all actives have a fitted effect of over 60% in size; further: potency means the concentration at half of the fitted maximal effect
Summary of the method: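 Coupled fluorescence readout: glutamate oxidase/HRP/Amplex Red detect glutamate formed by hKGA from L-glutamine (1 mM solution added). Buffer 45 mM KH2PO4 pH 8.2, 0.02% Tween-20; reads at t0 and 30 min RT.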

[7] = qHTS of Trypanosoma Brucei Inhibitors: LOPAC Validation (AID 624147); conditions: purified enzyme assay, luminescence, 45 min; series mostly up to 57.5 µM; further: potency means the concentration at half of the fitted maximal effect
Summary of the method: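 Glycolytic pyruvate kinase of T. brucei was incubated with substrate, test compound and 130 uM ADP for 45 minutes at room temperature. Luminescent Kinase-Glo Plus signal was measured after 10 minutes.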

[8] = target: Glucagon-like peptide 1 receptor (Homo sapiens) (UniProt P43220); assay: qHTS of GLP-1 Receptor Agonists: LOPAC Validation (AID 624148); conditions: GLP-1R agonist cell assay; series mostly up to 46.1 µM;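 further: luminescence from a luciferase reporter switched on by cAMP; 0% is about no effect; higher luminescence signal means agonism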
Summary of the method: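 Agonism scored as increased luciferase luminescence driven by cAMP in HEK293 clones carrying GLP-1R. Cells settled 12 hours, received compound for 4-6 hr at 37 deg C, 5% CO2, and were read after 12 min detection reagent at RT.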

[9] = qHTS of Nrf2 Activators: LOPAC Validation (AID 624149); conditions: Nrf2/ARE reporter cell assay; series mostly up to 46.1 µM; further: 0% is about no effect
Summary of the method: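 AREc32 cells carrying an ARE-driven firefly luciferase were grown overnight in OPTI-MEM with 5% FBS, then exposed to compounds for 24 hr at 37 deg C. Luciferase signal was read after 30 min with Steady-Glo at RT.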

[10] = HTS Assay for Allosteric Antagonists of the Human D2 Dopamine Receptor: Hit Validation in HTRF (AID 624455); conditions: Cells stably expressing D1 dopamine receptor, inhibition mode; series mostly up to 46.1 µM;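 further: stable D1 dopamine receptor cell line scored for blocking the D1 response; on the % scale 0 is the no-effect control and ±100 the full control effect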
Summary of the method: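 Hits were examined in an HTRF assay using cells stably expressing the D1 dopamine receptor, scoring inhibition of the D1-mediated response. The preceding primary screen tracked calcium flux after an EC80 dopamine addition in force-coupled, inducible Hek293 Trex D2 cells.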

[11] = target: Thyroid hormone receptor beta (Homo sapiens) (UniProt P10828); assay: qHTS assay for small molecule agonists of thyroid hormone receptor beta signaling (AID 588545; calls by dose curve); conditions: TR-UAS-bla GripTite HEK 293, beta-lactamase ratio, agonist mode, 18 h, percent of T3 response, DMSO as zero; series mostly up to 76.7 µM
Summary of the method: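 Cells (2500/well) were seeded, incubated 4 hrs at 37 C, dosed with a compound series, incubated 18 hrs, loaded with CCF4 dye for 2 hrs at RT, then read for fluorescence. Data were scaled between DMSO (0%) and 10 nM T3 (100%).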

[12] = target: Thyroid hormone receptor beta (Homo sapiens) (UniProt P10828); assay: qHTS assay for small molecule antagonists of thyroid hormone receptor beta signaling (AID 588547; active means well fitted inhibition curve with a large enough effect in the signal ratio, with a control signal flat, not every such curve was filed as active; the % refers to the signal ratio;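 further: cells stimulated with 0.4 nM T3 agonist during compound exposure; on the % scale 0 is the no-effect control and ±100 the full control effect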); conditions: TR-UAS-bla HEK293, beta-lactamase ratio, antagonist mode, 18 h
Summary of the method: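 Inhibition of T3-driven (0.4nM final) beta-lactamase reporter activity was measured over 0.59 nM to 92 uM compound after 18 h at 37 C. The cells were GripTite HEK293 TR-UAS-bla in charcoal/dextran-stripped serum, with CCF4 ratio read-out and IC50 from Hill fits.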

[13] = S16 Schwann cell PMP22 intronic element beta-lactamase assay (AID 624044; calls by dose curve; further: nearly all actives have a fitted effect of over 15% in size; further: potency means the concentration at half of the fitted maximal effect); conditions: S16 rat Schwann cells, PMP22 element beta-lactamase FRET, 24 h; series mostly up to 38.3 µM
Summary of the method: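 Rat S16 Schwann cells with beta-Lac driven by a PMP22 intronic element, compound-treated 24 h at 37 °C. LiveBLAzer FRET B/G read: 460 nm normalized to potassium clavulanate vs DMSO; 535 nm FRET as viability; concentration-effect curves classified.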

[14] = S16 Schwann cell viability assay (CellTiter-Glo assay) (AID 624031); conditions: S16 rat Schwann cells viability, 24 h; series mostly up to 57.5 µM;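 further: native untransfected S16 rat Schwann cells; cellular ATP luminescence as a viability measure; plate controls were DMSO-treated cells for no effect and cell-free wells for full effect; nearly all actives have a fitted effect of over 70% in size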
Summary of the method: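 Following overnight culture in 10% FBS DMEM, parental S16 rat Schwann cells are dosed for 24 h at 37 °C. Viability is read as CellTiter-Glo luminescence and expressed as % activity relative to DMSO (0%) and no-cell wells.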

[15] = qHTS Assay for Identification of Small Molecule Agonists for NFkB Signaling Pathway. (AID 624478); conditions: NFkB pathway reporter cell assay, agonist mode, cells co-stimulated with 10 pM TNF alpha; series mostly up to 46.1 µM; further: 0% is about no effect
Summary of the method: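 NFkB-bla ME-180 cells (beta-lactamase reporter under NFkB response element) were plated overnight, treated with compound plus TNF alpha at 10 pM final (its EC50) for 5 hrs at 37 C, then loaded with LiveBLAzer substrate for 2 hrs.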

[16] = qHTS Assay for Identification of Small Molecule Antagonists for NFkB Signaling Pathway. (AID 624479; calls by dose curve; further: potency means the concentration at half of the fitted maximal effect); conditions: NFkB pathway reporter cell assay, antagonist mode; series mostly up to 38.3 µM
[17] = Cell Proliferation Assay against the TMD8 Cell Line (AID 651645); conditions: TMD8 DLBCL cell line proliferation/viability; at 46.1 µM (top of the series) unless noted;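 further: cells exposed to compound for 48 h before reading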
Summary of the method: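 Cell viability of the ABC DLBCL line TMD8 is measured by CellTiter-Glo luminescence following a 48-hour incubation with compound. Percent activity uses DMSO as 100% and 9.2 uM bortezomib (final) as 0%.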

[18] = Cell Proliferation Assay against the HBL1 Cell Line (AID 651646); conditions: HBL1 DLBCL cells; at 46.1 µM (top of the series) unless noted;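 further: cells exposed to compound for 48 h before reading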
Summary of the method: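 Luminescent ATP read-out (CellTiter-Glo) after 48 h compound exposure of HBL1 cells at 37 °C; percent activity was scaled between DMSO as 100% and 9.2 uM bortezomib (final) as 0%.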

Chain of Glutaminase kidney isoform, mitochondrial (Homo sapiens) (O94925 whole entry, looked up, canonical isoform): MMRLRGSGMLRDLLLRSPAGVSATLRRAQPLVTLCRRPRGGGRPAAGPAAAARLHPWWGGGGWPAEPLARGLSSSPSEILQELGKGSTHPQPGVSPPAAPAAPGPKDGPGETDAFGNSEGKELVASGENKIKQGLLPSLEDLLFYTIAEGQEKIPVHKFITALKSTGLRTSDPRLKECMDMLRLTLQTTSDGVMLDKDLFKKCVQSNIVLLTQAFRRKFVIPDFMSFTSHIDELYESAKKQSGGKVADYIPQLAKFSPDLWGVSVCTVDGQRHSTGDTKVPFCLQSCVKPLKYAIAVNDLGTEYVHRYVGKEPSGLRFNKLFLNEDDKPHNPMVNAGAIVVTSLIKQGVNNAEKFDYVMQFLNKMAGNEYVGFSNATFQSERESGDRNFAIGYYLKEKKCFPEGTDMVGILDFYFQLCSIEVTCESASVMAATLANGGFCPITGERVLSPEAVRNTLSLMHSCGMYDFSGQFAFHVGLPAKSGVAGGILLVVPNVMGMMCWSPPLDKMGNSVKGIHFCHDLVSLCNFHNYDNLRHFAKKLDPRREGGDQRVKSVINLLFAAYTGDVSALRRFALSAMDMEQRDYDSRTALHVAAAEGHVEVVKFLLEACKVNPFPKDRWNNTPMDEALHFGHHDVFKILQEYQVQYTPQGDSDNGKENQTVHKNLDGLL
Chain of Glucagon-like peptide 1 receptor (Homo sapiens) (P43220 whole entry, looked up): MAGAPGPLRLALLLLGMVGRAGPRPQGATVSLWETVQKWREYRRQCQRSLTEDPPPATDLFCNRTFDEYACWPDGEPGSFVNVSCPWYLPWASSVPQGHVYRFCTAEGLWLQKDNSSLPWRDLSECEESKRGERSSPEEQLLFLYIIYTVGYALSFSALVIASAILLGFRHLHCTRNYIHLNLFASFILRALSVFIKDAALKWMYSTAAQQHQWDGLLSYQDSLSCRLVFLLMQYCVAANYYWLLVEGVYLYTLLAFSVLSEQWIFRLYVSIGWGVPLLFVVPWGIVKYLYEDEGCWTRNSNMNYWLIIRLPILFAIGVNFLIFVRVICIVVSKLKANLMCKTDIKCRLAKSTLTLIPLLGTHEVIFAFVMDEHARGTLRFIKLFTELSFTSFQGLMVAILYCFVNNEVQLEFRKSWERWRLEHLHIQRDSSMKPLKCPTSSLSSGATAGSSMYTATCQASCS
Chain of Retinoic acid receptor RXR-alpha (Homo sapiens) (P19793 whole entry, looked up): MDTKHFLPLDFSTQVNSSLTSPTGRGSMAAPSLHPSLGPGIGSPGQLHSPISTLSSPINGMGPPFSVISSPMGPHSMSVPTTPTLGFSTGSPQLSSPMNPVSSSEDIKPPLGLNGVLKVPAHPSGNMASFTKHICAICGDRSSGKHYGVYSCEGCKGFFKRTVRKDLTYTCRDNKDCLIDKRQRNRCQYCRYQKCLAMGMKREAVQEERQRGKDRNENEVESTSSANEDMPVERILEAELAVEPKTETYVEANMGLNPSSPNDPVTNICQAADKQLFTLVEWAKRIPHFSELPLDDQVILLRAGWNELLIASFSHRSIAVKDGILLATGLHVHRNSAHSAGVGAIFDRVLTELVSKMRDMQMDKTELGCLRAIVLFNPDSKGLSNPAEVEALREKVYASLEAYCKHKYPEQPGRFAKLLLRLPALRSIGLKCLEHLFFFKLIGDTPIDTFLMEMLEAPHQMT
Chain of Thyroid hormone receptor beta (Homo sapiens) (P10828 whole entry, looked up): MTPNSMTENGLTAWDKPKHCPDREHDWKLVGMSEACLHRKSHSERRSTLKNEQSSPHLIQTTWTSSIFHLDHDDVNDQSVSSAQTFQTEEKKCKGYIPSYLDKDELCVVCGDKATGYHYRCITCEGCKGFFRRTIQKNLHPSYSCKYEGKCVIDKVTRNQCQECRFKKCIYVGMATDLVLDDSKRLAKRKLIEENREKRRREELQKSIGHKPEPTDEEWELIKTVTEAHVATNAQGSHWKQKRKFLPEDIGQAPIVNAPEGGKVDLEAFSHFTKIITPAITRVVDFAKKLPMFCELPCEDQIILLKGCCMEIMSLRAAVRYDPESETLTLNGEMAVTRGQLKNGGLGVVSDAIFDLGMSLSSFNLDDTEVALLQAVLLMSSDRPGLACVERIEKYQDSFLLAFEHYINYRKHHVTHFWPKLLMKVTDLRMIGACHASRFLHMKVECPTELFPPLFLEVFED
Chain of Voltage-gated inwardly rectifying potassium channel KCNH2 (Homo sapiens) (Q12809 whole entry, looked up): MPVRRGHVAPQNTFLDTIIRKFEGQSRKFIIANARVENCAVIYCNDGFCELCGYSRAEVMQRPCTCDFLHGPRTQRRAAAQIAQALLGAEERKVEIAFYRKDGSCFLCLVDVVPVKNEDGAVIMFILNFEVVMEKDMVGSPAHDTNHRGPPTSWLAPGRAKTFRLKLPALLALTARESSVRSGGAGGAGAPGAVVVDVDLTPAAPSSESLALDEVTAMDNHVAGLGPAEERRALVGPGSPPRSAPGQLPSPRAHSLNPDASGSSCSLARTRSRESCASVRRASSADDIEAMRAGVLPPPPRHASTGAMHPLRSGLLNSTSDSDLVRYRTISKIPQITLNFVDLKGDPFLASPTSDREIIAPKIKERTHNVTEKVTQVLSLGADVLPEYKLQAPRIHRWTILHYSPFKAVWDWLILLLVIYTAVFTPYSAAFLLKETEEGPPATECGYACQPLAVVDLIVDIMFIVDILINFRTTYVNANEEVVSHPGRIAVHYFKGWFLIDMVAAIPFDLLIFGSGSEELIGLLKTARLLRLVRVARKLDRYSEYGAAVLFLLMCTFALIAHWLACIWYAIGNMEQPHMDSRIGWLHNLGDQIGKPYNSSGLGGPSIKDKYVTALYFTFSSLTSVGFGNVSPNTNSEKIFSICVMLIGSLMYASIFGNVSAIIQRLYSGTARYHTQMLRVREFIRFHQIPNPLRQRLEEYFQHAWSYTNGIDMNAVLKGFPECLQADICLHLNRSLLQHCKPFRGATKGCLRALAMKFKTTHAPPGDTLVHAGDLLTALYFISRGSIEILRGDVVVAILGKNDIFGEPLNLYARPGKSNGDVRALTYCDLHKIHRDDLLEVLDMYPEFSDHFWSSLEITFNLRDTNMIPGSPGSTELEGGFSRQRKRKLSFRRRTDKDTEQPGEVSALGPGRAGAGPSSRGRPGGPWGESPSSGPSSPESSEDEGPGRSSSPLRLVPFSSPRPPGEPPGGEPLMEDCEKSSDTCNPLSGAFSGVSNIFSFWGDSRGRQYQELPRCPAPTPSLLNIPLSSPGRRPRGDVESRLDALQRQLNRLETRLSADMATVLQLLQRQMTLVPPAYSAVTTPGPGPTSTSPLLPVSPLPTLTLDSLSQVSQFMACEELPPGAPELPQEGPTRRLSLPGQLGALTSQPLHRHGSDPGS
Chain of Luciferin 4-monooxygenase (Photinus pyralis) (P08659 whole entry, looked up): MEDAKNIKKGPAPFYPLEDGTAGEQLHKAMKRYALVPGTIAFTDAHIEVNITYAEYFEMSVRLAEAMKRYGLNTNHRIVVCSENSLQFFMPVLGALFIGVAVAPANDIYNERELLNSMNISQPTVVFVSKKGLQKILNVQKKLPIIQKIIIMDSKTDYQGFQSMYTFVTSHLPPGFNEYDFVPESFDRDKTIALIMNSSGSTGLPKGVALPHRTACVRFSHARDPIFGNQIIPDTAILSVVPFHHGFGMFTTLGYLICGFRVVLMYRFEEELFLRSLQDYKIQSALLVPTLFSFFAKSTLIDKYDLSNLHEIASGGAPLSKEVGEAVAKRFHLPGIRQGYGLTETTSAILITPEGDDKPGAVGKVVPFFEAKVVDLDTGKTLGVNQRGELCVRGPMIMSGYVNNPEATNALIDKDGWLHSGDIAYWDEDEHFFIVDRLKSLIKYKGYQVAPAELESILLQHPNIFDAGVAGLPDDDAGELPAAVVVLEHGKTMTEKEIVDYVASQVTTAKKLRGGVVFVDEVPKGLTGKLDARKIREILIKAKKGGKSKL

O=c1c(-c2ccc(O)cc2)coc2cc(O)cc(O)c12
inactive: outcome [11] | activity change % (negative = inhibition) [12] -35.3% | Potency [3] | Potency [5] | Potency [6] | Potency [7] | Potency [8] | outcome [9] | Potency [10]
18.6%: max response [1]
active: Potency [2] 35.5 µM | Potency [4] 9.07 µM | Potency [13] 25.1 µM

CC#C[C@]1(O)CC[C@H]2[C@@H]3CCC4=CC(=O)CCC4=C3[C@@H](c3ccc(N(C)C)cc3)C[C@@]21C
active: Potency [7] 21.3 µM
inactive: outcome [11] | Potency [4] | Potency [13] | Potency [8] | outcome [9]

CC(C)NCC(O)c1ccc(O)c(O)c1 (stereo not given)
-15.7% and 0.88%: max response [1]
inactive: outcome [11] | max response [2] -2.1% and -5.01% | activity change % (negative = inhibition) [12] -0.838% and 16% | Potency [3] | Potency [4] | Potency [14] | Potency [13] | Potency [7] | outcome [9] | Potency [10]

Nc1ccn([C@H]2CC[C@@H](CO)O2)c(=O)n1
inactive: outcome [11] | max response [2] -7.58% and 1.21% | activity change % (negative = inhibition) [12] 1.36% and 5.95% | Potency [3] | Potency [4] | Potency [6] | Potency [7] | Potency [8] | outcome [9] | Potency [10]
-1.8% and -6%: max response [1]

N[C@@H](Cc1c[nH]c2ccc(O)cc12)C(=O)O
inactive: max response [2] 3.1% | activity change % (negative = inhibition) [12] -8.63% | Potency [3] | Potency [5] | Potency [13] | Potency [7] | Potency [8] | outcome [9]
1.87%: max response [1]
active: Potency [6] 1.12 µM

Cc1ccc(-c2cc(C(F)(F)F)nn2-c2ccc(S(N)(=O)=O)cc2)cc1
inactive: activity change % (negative = inhibition) [12] 17.3% | Potency [4] | Potency [14] | Potency [13] | outcome [15]
6.48% [at 92.2 µM]: viability, percent of control [18]
active: Potency [16] 43.2 µM
57.7% [at 92.2 µM]: viability (% of control) [17]

CN(Cc1cnc2nc(N)nc(N)c2n1)c1ccc(C(=O)N[C@@H](CCC(=O)O)C(=O)O)cc1
inactive: outcome [11] | activity change % (negative = inhibition) [12] -21.4% | Potency [3] | Potency [4] | Potency [5] | Potency [6] | Potency [7] | Potency [8] | outcome [9]

NCCS(=O)(=O)O
inactive: outcome [11] | max response [2] -0.744% | activity change % (negative = inhibition) [12] -15.9% | Potency [3] | Potency [4] | Potency [5] | Potency [13] | Potency [6] | Potency [7] | Potency [8] | outcome [9] | Potency [10]
-6.13%: max response [1]

COc1ccc2[nH]cc(CCNC(C)=O)c2c1
inactive: outcome [11] | max response [2] 0.955% and -6.07% and -2.21% | activity change % (negative = inhibition) [12] -14% and 1.14% and 10.4% | Potency [3] | Potency [4] | Potency [5] | Potency [6] | Potency [7] | Potency [8] | outcome [9] | Potency [10]
15.5% and 6.29% and -2.26%: max response [1]

CC(C)(Oc1ccc(C2CC2(Cl)Cl)cc1)C(=O)O (stereo not given)
3.34%: max response [1]
inactive: outcome [11] | max response [2] -27.6% | activity change % (negative = inhibition) [12] -9.34% | Potency [3] | Potency [4] | Potency [5] | Potency [6] | Potency [7] | Potency [8] | outcome [9] | Potency [10]

O=C(Nc1ccc([N+](=O)[O-])cc1Cl)c1cc(Cl)ccc1O
inactive: outcome [11] | Potency [3] | Potency [6] | Potency [7] | Potency [8] | outcome [9] | Potency [10]
3.51%: max response [1]
active: Potency [2] 2.51 µM | Potency [4] 0.114 µM | Potency [13] 2.51 µM

Cc1cn([C@H]2C=C[C@@H](CO)O2)c(=O)[nH]c1=O
inactive: outcome [11] | max response [2] 0.606% and 10% and 8.08% | activity change % (negative = inhibition) [12] 3.32% and -6.39% | Potency [3] | Potency [4] | Potency [14] | Potency [5] | Potency [6] | Potency [7] | Potency [8] | outcome [9] | Potency [10]
-1.05% and 0.328% and -3.51%: max response [1]

COc1ccc2c(c1)c(CC(=O)O)c(C)n2C(=O)c1ccc(Cl)cc1
inactive: outcome [11] | Potency [3] | Potency [4] | Potency [6] | Potency [7] | Potency [8] | outcome [9] | Potency [10]

CC1(C)O[C@H]2CC(=O)OC[C@]23[C@H]2CC[C@@]4(C)[C@H](c5ccoc5)OC(=O)[C@H]5O[C@]54[C@]2(C)C(=O)C[C@@H]13
inactive: Potency [3]

CN(C)c1nc(N(C)C)nc(N(C)C)n1
inactive: Potency [3] | Potency [4] | Potency [14] | Potency [5] | Potency [13] | Potency [6] | Potency [7] | Potency [8] | outcome [9]

NS(=O)(=O)c1cc2c(cc1Cl)NCNS2(=O)=O
inactive: outcome [11] | max response [2] 11.3% and 4.53% | activity change % (negative = inhibition) [12] -1.87% and 13.1% | Potency [3] | Potency [4] | Potency [5] | Potency [6] | Potency [7] | Potency [8] | outcome [9]
-4.08% and -3.49%: max response [1]
